Compounds with a hit are over-represented: about 6.2% of the library has one in this group of screens.
HT1080 IDH1KD tx = HT-1080 IDH1 knockdown cell toxicity (counter line); AID 686971; HT-1080 IDH1 knockdown viability, ATP luminescence, 48 h; hit rate 2% among 360,000; Potency, µM (series often up to 46.1 µM), most hits filed as cytotoxic
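Luminescent ATP read-out (CellTiter-Glo, 10 min at room temperature) after 48 h compound exposure at 37 °C gave viability of IDH1-knockdown HT-1080 cells. Activity was normalised to DMSO and cell-free wells, then fitted as concentration-response curves.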
KB-V1 MDR tox = kills drug-selected multidrug resistant KB-V1 cells. KB-V1 MDR cells viability, CellTiter-Glo, 72 h. Potency, µM (series often up to 46.1 µM), usual class: cytotoxic. hit rate 3.4% among 400,000; note: nearly all actives have a fitted effect of over 60% in size
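Cytotoxicity via CellTiter-Glo luminescence after 72 h compound exposure at 37 degrees C. Cells: drug-selected KB-V1 line, DMEM phenol-red free plus 10% FBS. Compounds tested at multiple concentrations; normalized data fitted to concentration-effect curves.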
HT1080NT lethal = kills 2HG-producing HT-1080-NT fibrosarcoma cells. HT-1080-NT fibrosarcoma viability, CellTiter-Glo ATP luminescence, 48 h. Potency, µM (titrated, usually from 46.1 µM), most hits filed as cytotoxic. hit rate 1.6% among 360,000;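 note: NT is the 2HG producing partner of a matched IDH1 knockdown line; nearly all actives have a fitted effect of over 55% in size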
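HT-1080-NT fibrosarcoma cells (2HG-overproducing), 750 cells/well in RPMI with 5% FBS, dosed after 2 h and incubated 48 h at 37C. CellTiter-Glo luminescence normalized to DMSO and no-cell wells; concentration-response curves fitted and classed.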
ATXN viability = cell viability loss in ATXN counter-screen. S2 cells (HEK-293 line with an ATXN2-luciferase reporter) viability, CellTiter-Fluor protease fluorescence, 24 h. hit rate 0.49% among 400,000. Potency, µM (titrated, usually from 56.7 µM), most hits filed as cytotoxic; note: nearly all actives have a fitted effect of over 40% in size
ATXN2 expr inh = ATXN2 expression inhibition. HEK-293 ATXN2-luciferase reporter, luminescence, 24 h. Potency, µM (highest dose often 57 µM), usual class: inhibitors. hit rate 0.72% among 360,000; note: nearly all actives have a fitted effect of over 55% in size
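qHTS (up to 57 uM final) was run with 24 h compound exposure of reporter cells at 37 °C. Each well was multiplexed: SteadyGlo luminescence measured ATXN2-luciferase expression after a fluorogenic Gly-Phe-AFC viability readout (25 uM final).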
KB-3-1 tox = kills parental KB-3-1 adenocarcinoma cells | Potency, µM (titrated, usually from 46.1 µM), most hits filed as cytotoxic | hit rate 1.4% among 400,000 | KB-3-1 viability, CellTiter-Glo ATP luminescence, 72 h; note: nearly all actives have a fitted effect of over 60% in size
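Luminescent ATP read-out (CellTiter-Glo) measures survival of drug-naive KB-3-1 cells after 72 h compound exposure at 37 °C. Titration series was screened from lowest to highest concentration, with DMSO vehicle plates as background controls.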
Hits are given with their value; n = inactive; u = inconclusive; x = no result given; [ ] = another dose, or the depositor's remark. Calls come from the whole dose curve; as a rule, active = well fitted curve in the direction sought with a large enough effect; inconclusive = small, poorly fitted or top-dose-only effect, or another doubt; inactive = no such curve, though single readings can be large; an effect the other way counts as inactive or inconclusive.

SMILES	HT1080 IDH1KD tx	KB-V1 MDR tox	HT1080NT lethal	ATXN viability	ATXN2 expr inh	KB-3-1 tox
CCOC(=O)c1c(NC(=O)CCN2CCOCC2)sc2c1CC(C)(C)OC2	n	16µM	n	n	n	n
COC(=O)C1=CN(c2ccc(OC)cc2OC)C(N)=C(C#N)C1c1ccccc1F (stereo not drawn)	0.73µM	u	1.5µM	x	x	1.5µM
CCC(C)CN1C(=O)CSCC1(C)C(=O)Nc1c(C)cccc1C (stereo not drawn)	n	n	n	x	x	n
COc1ccc(N2CCN(c3ccc(NC(=O)C4CCCCC4)cc3C#N)CC2)cc1	n[9.24 µM]	n	n	u	n	n
CC(=O)OCC(=O)C1CCC2C3CCC4=CC(=O)C=CC4(C)C3CCC12C (stereo not drawn)	n	16µM	n	n	n	n
CCOC(=O)c1cnc(SCC(=O)Nc2cc(OC)cc(OC)c2)nc1N	u	2.3µM	n	u	n	u
COc1cc(C2c3cc4c(cc3OC(NCc3ccccc3)C2C)OCO4)cc(OC)c1OC (stereo not drawn)	1.2µM	u	1.6µM	u	n	0.58µM
COc1cc2ccccc2cc1C(=O)Nc1ccc2oc(-c3ccc(F)cc3Cl)nc2c1	x	n	x	n	n	u
Cc1cc(CCCCCCCCc2cc(C)cc(=O)o2)oc(=O)c1	n	7.3µM	n	n	n	n
COc1ccccc1CCNC(=O)Cn1ccc2cc(S(=O)(=O)N3CCCCC3)ccc21	x	n	x	u	n	n
COc1ccc(C)cc1NS(=O)(=O)c1ccc(Br)s1	n	n	n	n	n	n
COc1ccc(OC)c2sc(N(CCN(C)C)C(=O)/C=C/c3cccs3)nc12	16.4µM	u	18.4µM	x	u	u
COC(=O)c1ccc(CN2CCC3(CCC(CNC(=O)c4ccco4)O3)CC2)cc1 (stereo not drawn)	x	x	x	n	x	x
CCOC(=O)c1cc(C#N)c(SC)nc1C	n	n	n	n	n	n
CCN(CC)C(=O)c1sc2c(c1C)c(=O)n(-c1ccc(C)c(C)c1)c(=O)n2CC(=O)Nc1ccc(OC)cc1OC	x	u	x	n	n	n
Cc1cccc(C(=O)Nc2cccc3cccnc23)c1	n	n	n	n	n	n
COc1ccc(C)cc1NC(=O)C1CCCN(c2ncnc3onc(C)c23)C1 (stereo not drawn)	x	n	x	n	n	n
COc1cc(F)ccc1-c1csc(C(O)(c2ccccc2)C(F)(F)F)n1 (stereo not drawn)	n	n	u	u	u	n
CC1=CC(C)(C)N(S(=O)(=O)c2ccc(C)cc2)c2cc(C)ccc21	1.3µM	6.5µM	1µM	n	n	3.7µM
CCCCC(=O)Nc1cccc(NC(=S)NC(=O)C(C)C)c1	n	20.6µM	n	n	n	n
COc1ccc(N2Cc3ccccc3C2=O)cc1	u	u	u	u	n	u
COc1ccc(NS(=O)(=O)c2cc(NC(=O)c3ccco3)ccc2N2CCCCC2)cc1	u	n	n	n	n	21µM
C=CCn1c(Cc2cccc3ccccc23)n[nH]c1=S	n	18µM	n	n	n	n
COc1cc(O)c(C(CCN2CCCC(C)C2)c2ccc3c(c2)OCO3)c(OC)c1 (stereo not drawn)	n	n	n	u	n	n
Cc1cc(=O)n(C)c(=O)n1CCCCOc1cccc([N+](=O)[O-])c1	n	n	n	n	n	n
SMILES	HT1080 IDH1KD tx	KB-V1 MDR tox	HT1080NT lethal	ATXN viability	ATXN2 expr inh	KB-3-1 tox
COCCn1c(C)cc(C(=O)CSc2cc(C)c3ccccc3n2)c1C	n	2.3µM	n	n	n	n
Cc1ccc2nc(N(CCCN(C)C)C(=O)CCc3ccccc3)sc2c1	16µM	n	15µM	n	n	n
COc1ccc(-c2c(-c3ccc(OC)c(C)c3O)n[nH]c2C)cc1	18µM	n	u	x	u	n
CC(C)C(N)c1csc(Nc2ccc(C(=O)N(C)Cc3ccccc3)cn2)n1 (stereo not drawn)	14.6µM	n	14.6µM	u	n	n
O=C(NCC(c1cccs1)N1CCOCC1)c1cc([N+](=O)[O-])cc([N+](=O)[O-])c1 (stereo not drawn)	n	23.1µM	n	n	n	n
CC(C)CN=C(NS(=O)(=O)c1ccccc1)C(Cl)(Cl)Cl	6.5µM	u	6.5µM	u	u	8.2µM
Cn1c(CSc2ccccc2)c(C#N)c2ccccc21	n	16µM	n	n	n	n
O=C(c1cccc(S(=O)(=O)N2CCOCC2)c1)N(CCc1ccccc1)Cc1ccccc1	n	n	n	u	u	u
CCOc1ccc(Nc2sc(C(=O)c3cccc(OC)c3)c(N)c2S(=O)(=O)c2ccccc2)cc1	x	u	x	n	n	n
COc1ccccc1N1CCN(/N=C/c2ccc(Cl)c([N+](=O)[O-])c2)CC1	n	n	n	n	x	n
Cc1ncsc1C(=O)N1N=C2/C(=C/c3ccccc3)CCCC2C1c1ccccc1 (stereo not drawn)	n	21µM	n	u	n	u
Cc1cc(C)c(C(=O)/C=C/c2cccs2)c(=O)[nH]1	n	u	n	n	n	n
CCOC(=O)/C(=C/c1ccc(N2CCC(c3ccccc3)=N2)cc1)C(C)=O	n	n	n	x	1.9µM	n
C[C@@H]1CN([C@H](C)CO)C(=O)CCCn2cc(nn2)CO[C@H]1CN(C)C(=O)Nc1ccc2c(c1)OCCO2	n	n	n	n	n	u
COC(=O)[C@]12CCCCC=C1N(CCC1=CCCCC1)C(=O)[C@H](CC(=O)N1CCN(C(=O)c3ccco3)CC1)C2	n	n	n	x	u	n
CC1=CC(C)(C)NC(=S)N1c1ccc(C)cc1	11µM	n	u	n	n	n
Cc1ccc(C)c(N2CCN(C(=O)CC3Sc4ccccc4NC3=O)CC2)c1 (stereo not drawn)	u	16µM	u	n	n	u
CCOC(=O)N1CCN(S(=O)(=O)c2ccc(F)c(C(=O)Nc3cc(C)cc(C)c3)c2)CC1	n	n	n	n	n	n
CCOC(=O)c1nn(-c2ccccc2)c2nc(-c3ccc(OC)cc3)c(C#N)c(=O)n12	n	23µM	n	n	n	u
COc1ccc(-c2cc(C(F)(F)F)nc(S(=O)(=O)CCCC(=O)Nc3cccnc3Cl)n2)cc1OC	10.3µM	n	u	u	u	n
O=C(Nc1cccc2c(=O)cc(-c3nn[nH]n3)oc12)c1ccc(OCCCCc2ccccc2)cc1	x	x	x	n	n	x

Screening data: PubChem BioAssay, National Center for Advancing Translational Sciences (NCATS)
